Measured values: the supplement of paper PMC10849652
About 7,900 targets were measured; listed, in parts, are those with a hit and a random draw of the rest. About 0.6% of all pairs of compound and target were hits. A number with no mark means an inactive call.

What was measured:
Assay in all cases: log2 fold change, soluble protein after heating vs DMSO (PISA); higher = thermal stabilisation; K562 cells, 10 uM, 30 min; active = over 0.2 and 3.5 SD of the protein, either way, in both replicates (recomputed)
[1] = compound: COC1=CC=C(C=C1)CN2C=CC3=C2C=C(C=C3)C(=O)NO
Method in brief: (§1)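 Thermal stability values are relative to control samples and come from duplicates. They are expressed as log2 fold changes. For measurement, K562 cells (2×10^6 cells/mL) received 10 μM compound for 30 min, and aliquots were heated for 3 min over 48°C-58°C, pooled, and extracted at 4°C in PBS with 0.5% NP-40. Soluble protein, the supernatant after 21,000xg for 90 min, was quantified by TMTpro 16plex LC-MS/MS with equalised channel sums.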

filanesib = compound: CON(C)C(=O)N1N=C(c2cc(F)ccc2F)S[C@@]1(CCCN)c1ccccc1 [filanesib]
Method in brief: as §1

zotarolimus = compound: CO[C@H]1C[C@@H]2CC[C@@H](C)[C@@](O)(O2)C(=O)C(=O)N2CCCC[C@H]2C(=O)O[C@H]([C@H](C)C[C@@H]2CC[C@H](n3cnnn3)[C@H](OC)C2)CC(=O)[C@H](C)/C=C(\C)[C@@H](O)[C@@H](OC)C(=O)[C@H](C)C[C@H](C)/C=C/C=C/C=C/1C [zotarolimus]
Method in brief: as §1

idasanutlin = compound: COc1cc(C(=O)O)ccc1NC(=O)[C@@H]1N[C@@H](CC(C)(C)C)[C@](C#N)(c2ccc(Cl)cc2F)[C@H]1c1cccc(Cl)c1F [idasanutlin]
Method in brief: as §1

alisertib = compound: COc1cc(Nc2ncc3c(n2)-c2ccc(Cl)cc2C(c2c(F)cccc2OC)=NC3)ccc1C(=O)O [alisertib]
Method in brief: as §1

[2] = compound: COc1cc2nc(-c3cc(F)ccc3O)nc(N[C@@H]3CNC[C@H]3C(C)(C)O)c2cc1OC
Method in brief: as §1

gefitinib = compound: COc1cc2ncnc(Nc3ccc(F)c(Cl)c3)c2cc1OCCCN1CCOCC1 [gefitinib]
Method in brief: as §1

[3] = compound: COc1cccc2cc(-c3nc([C@H]4CC[C@H](C(=O)O)CC4)n4ncnc(N)c34)[nH]c12
Method in brief: as §1

lapatinib = compound: CS(=O)(=O)CCNCc1ccc(-c2ccc3ncnc(Nc4ccc(OCc5cccc(F)c5)c(Cl)c4)c3c2)o1 [lapatinib]
Method in brief: as §1

pictilisib = compound: CS(=O)(=O)N1CCN(Cc2cc3nc(-c4cccc5[nH]ncc45)nc(N4CCOCC4)c3s2)CC1 [pictilisib]
Method in brief: as §1

UniProt P29083, sequence (P29083 whole entry, looked up): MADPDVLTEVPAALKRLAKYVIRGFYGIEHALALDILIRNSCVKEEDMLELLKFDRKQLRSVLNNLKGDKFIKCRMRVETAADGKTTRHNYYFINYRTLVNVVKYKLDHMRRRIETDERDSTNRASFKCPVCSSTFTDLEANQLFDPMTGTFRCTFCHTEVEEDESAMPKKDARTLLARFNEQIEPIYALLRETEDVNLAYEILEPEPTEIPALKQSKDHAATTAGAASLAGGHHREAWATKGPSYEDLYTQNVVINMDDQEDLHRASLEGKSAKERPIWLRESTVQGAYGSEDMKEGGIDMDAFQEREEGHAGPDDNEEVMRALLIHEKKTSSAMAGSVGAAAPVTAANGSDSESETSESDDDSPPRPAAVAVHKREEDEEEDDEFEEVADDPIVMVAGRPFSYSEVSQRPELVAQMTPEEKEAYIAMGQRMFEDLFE
UniProt P22830, sequence (P22830 whole entry, looked up): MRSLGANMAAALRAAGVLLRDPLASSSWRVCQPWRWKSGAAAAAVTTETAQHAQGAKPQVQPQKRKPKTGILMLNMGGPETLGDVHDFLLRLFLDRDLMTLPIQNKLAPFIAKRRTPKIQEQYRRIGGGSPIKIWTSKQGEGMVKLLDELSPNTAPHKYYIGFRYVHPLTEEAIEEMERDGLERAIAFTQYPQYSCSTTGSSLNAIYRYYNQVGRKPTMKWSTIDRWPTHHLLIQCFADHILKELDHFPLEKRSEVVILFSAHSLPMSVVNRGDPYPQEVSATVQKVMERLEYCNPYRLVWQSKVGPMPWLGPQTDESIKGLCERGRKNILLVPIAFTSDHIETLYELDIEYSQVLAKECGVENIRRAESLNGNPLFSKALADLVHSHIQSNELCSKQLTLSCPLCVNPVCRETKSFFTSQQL
UniProt P06280, sequence (P06280 whole entry, looked up): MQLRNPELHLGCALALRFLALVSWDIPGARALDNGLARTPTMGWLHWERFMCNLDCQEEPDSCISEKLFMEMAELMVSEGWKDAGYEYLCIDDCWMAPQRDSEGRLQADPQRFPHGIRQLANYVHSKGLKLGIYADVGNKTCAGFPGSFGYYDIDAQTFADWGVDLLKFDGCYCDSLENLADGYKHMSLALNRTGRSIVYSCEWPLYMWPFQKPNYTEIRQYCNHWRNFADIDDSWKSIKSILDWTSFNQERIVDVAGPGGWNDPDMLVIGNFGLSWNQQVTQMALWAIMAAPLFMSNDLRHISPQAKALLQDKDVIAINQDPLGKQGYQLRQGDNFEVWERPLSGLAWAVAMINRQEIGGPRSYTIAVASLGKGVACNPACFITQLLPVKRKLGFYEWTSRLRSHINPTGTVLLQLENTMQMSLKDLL
UniProt P78417, sequence (P78417 whole entry, looked up): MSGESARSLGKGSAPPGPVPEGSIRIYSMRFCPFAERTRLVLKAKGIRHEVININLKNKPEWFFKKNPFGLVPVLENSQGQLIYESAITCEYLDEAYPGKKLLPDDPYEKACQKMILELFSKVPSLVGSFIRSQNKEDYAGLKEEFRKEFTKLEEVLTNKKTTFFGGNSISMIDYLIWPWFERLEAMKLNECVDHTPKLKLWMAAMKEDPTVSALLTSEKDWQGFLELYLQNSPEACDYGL
UniProt Q8N9F7, sequence (Q8N9F7 whole entry, looked up): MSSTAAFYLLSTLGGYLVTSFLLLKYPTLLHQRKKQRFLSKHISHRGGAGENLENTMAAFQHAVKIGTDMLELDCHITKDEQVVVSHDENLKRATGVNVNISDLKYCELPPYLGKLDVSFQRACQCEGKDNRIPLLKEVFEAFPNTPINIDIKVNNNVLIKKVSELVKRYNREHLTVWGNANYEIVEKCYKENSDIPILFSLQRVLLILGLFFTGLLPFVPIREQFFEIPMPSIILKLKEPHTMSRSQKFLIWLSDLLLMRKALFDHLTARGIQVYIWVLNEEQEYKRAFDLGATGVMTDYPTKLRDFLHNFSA
UniProt P23434, sequence (P23434 whole entry, looked up): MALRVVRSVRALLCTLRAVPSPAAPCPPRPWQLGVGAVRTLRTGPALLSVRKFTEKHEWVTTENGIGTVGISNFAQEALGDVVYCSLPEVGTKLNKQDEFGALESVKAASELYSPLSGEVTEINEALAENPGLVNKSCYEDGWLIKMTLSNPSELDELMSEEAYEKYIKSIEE
UniProt P52789, sequence (P52789 whole entry, looked up): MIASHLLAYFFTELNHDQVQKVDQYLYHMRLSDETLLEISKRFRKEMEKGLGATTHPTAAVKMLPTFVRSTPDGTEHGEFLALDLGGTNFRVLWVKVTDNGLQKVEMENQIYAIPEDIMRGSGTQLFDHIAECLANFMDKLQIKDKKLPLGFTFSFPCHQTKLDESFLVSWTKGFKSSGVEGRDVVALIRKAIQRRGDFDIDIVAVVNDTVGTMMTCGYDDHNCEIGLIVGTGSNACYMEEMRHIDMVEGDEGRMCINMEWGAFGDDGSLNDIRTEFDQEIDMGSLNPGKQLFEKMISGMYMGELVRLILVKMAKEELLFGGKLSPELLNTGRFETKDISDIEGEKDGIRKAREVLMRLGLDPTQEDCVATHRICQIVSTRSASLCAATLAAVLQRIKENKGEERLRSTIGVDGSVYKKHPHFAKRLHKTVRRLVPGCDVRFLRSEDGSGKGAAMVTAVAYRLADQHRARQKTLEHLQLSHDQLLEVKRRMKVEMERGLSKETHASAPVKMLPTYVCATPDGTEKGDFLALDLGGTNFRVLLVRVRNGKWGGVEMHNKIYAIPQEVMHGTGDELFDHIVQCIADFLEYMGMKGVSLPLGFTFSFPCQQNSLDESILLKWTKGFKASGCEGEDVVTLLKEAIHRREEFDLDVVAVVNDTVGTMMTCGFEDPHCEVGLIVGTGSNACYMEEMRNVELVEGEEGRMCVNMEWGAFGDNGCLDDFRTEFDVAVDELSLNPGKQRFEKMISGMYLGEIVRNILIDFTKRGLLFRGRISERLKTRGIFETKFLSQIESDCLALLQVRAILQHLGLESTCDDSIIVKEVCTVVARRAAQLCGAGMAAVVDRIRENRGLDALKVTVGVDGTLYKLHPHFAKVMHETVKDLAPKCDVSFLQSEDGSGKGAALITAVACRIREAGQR
UniProt P09105, sequence (P09105 whole entry, looked up): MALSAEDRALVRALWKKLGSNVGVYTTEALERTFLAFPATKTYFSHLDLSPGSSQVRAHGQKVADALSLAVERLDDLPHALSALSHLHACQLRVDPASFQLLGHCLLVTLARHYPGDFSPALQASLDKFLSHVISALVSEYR
UniProt Q06546, sequence (Q06546 whole entry, looked up): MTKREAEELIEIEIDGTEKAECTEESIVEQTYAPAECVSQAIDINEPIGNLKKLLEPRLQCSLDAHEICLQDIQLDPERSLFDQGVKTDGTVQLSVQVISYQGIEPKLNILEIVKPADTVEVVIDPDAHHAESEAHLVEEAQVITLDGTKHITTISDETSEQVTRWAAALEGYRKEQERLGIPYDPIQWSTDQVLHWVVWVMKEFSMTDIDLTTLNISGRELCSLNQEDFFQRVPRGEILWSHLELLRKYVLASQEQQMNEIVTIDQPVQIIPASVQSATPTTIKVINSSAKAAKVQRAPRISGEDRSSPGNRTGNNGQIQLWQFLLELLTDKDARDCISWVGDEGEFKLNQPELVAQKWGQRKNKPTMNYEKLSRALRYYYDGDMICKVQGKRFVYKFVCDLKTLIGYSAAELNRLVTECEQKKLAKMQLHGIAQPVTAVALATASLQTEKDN
UniProt Q12894, sequence (Q12894 whole entry, looked up): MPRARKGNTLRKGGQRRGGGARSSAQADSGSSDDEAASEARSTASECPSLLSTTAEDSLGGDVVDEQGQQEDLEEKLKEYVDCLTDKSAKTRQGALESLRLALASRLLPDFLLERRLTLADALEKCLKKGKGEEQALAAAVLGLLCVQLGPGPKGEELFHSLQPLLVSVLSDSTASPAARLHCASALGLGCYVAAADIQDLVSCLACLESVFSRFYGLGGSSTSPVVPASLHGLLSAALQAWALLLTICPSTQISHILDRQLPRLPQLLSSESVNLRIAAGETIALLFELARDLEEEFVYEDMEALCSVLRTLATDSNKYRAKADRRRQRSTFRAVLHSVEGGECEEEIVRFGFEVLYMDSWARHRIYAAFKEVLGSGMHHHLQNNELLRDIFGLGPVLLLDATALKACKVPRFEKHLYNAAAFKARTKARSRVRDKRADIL
UniProt Q96I24, sequence (Q96I24 whole entry, looked up): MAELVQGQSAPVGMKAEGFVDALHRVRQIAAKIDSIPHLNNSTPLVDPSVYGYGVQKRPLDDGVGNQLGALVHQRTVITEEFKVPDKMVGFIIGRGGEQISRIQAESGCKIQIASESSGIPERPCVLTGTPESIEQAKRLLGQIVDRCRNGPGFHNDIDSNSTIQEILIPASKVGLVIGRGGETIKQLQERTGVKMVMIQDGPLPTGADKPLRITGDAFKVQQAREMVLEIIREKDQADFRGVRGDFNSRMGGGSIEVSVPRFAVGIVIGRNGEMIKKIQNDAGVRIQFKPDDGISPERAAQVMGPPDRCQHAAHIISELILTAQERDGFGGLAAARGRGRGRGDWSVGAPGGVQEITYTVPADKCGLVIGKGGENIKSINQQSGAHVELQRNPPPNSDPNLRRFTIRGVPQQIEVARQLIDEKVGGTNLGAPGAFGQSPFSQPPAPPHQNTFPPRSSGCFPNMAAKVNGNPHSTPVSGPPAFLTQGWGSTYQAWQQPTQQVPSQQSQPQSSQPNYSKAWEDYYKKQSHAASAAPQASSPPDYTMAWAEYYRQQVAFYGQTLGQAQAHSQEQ
UniProt Q13889, sequence (Q13889 whole entry, looked up): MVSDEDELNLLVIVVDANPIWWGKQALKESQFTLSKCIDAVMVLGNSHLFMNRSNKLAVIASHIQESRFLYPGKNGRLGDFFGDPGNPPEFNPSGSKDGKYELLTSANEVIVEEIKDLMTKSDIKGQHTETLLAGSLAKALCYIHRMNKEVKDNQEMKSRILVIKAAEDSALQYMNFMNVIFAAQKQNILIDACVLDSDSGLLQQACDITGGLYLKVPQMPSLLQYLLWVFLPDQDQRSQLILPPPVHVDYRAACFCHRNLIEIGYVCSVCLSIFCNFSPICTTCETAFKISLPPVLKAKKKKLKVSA

Target | log2 fold change [1] | log2 fold change (filanesib) | log2 fold change (zotarolimus) | log2 fold change (idasanutlin) | log2 fold change (alisertib) | log2 fold change [2] | log2 fold change (gefitinib) | log2 fold change [3] | log2 fold change (lapatinib) | log2 fold change (pictilisib)
HLTF (UniProt Q14527) | -0.027 | -0.004 | -0.042 | -0.049 | 0.008 | 0.081 | 0.334 (active) | -0.126 | 0.013 | 0.007
GATD1 (UniProt Q8NB37) | -0.104 | 0.022 | -0.004 | -0.038 | -0.001 | 0.018 | -0.014 | 0.052 | -0.064 | 0.08
FBXO3 (UniProt Q9UK99) | 0.011 | -0.053 | -0.022 | 0.032 | -0.071 | -0.013 | 0.011 | 0.025 | 0.028 | -0.023
HDAC2 (UniProt Q92769) | -0.144 | 0.029 | 0.008 | 0.008 | -0.041 | 0 | 0.007 | 0.017 | 0.063 | 0.024
GALNT2 (UniProt Q10471) | 0.018 | -0.025 | 0.043 | -0.065 | -0.03 | -0.042 | 0.059 | -0.012 | 0.036 | -0.01
HBQ1 (UniProt P09105) | -0.034 | -0.027 | 0.051 | -0.023 | -0.115 | -0.05 | 0.033 | 0.091 | 0.001 | -0.012
GABPA (UniProt Q06546) | 0.01 | -0.111 | 0.063 | -0.025 | -0.002 | -0.134 | 0.032 | 0.029 | 0.048 | 0.02
HPCAL1 (UniProt P37235) | -0.085 | -0.128 | -0.017 | -0.062 | 0.002 | -0.012 | -0.021 | 0.06 | -0.027 | 0.013
GTF2E1 (UniProt P29083) | 0.042 | 0.01 | 0.004 | -0.032 | -0.026 | 0.06 | 0.013 | 0.012 | -0.037 | -0.002
GLA (UniProt P06280) | 0.033 | -0.048 | -0.003 | 0.06 | -0.089 | 0.018 | -0.011 | 0.01 | -0.026 | -0.06
FECH isoform 2 (UniProt P22830) | 0.159 | -0.188 | 0.082 | -0.127 | -0.185 | 0.363 | 0.153 | 0.062 | 0.269 | 0.396
GNAS (UniProt Q5JWF2) | -0.048 | 0 | -0.03 | -0.048 | -0.09 | 0.052 | 0.108 | -0.077 | 0.02 | 0.051
HSPA8 (UniProt P11142) | -0.008 | -0.035 | 0.005 | 0.018 | -0.036 | -0.004 | 0.018 | -0.012 | -0.018 | -0.039
GNL1 (UniProt P36915) | 0.047 | -0.066 | 0.049 | -0.056 | -0.107 | 0.039 | 0.031 | 0.061 | 0.011 | 0.04
GUSB (UniProt P08236) | -0.063 | -0.016 | 0.014 | 0.034 | 0.022 | -0.084 | -0.013 | -0.027 | 0.016 | 0.098
GTF2H3 (UniProt Q13889) | -0.031 | 0.062 | -0.04 | -0.077 | -0.155 | 0.016 | 0 | 0.041 | 0.056 | -0.089

Target | log2 fold change [1] | log2 fold change (filanesib) | log2 fold change (zotarolimus) | log2 fold change (idasanutlin) | log2 fold change (alisertib) | log2 fold change [2] | log2 fold change (gefitinib) | log2 fold change [3] | log2 fold change (lapatinib) | log2 fold change (pictilisib)
HMOX2 (UniProt P30519) | 0.444 (active) | 0.085 | 0.027 | 0.148 | -0.03 | 0.036 | 0.006 | -0.041 | -0.045 | -0.04
FNTB (UniProt P49356) | 0.088 | 0.26 | 0.159 | -0.024 | -0.074 | -0.057 | 0.02 | 0.024 | 0.18 | -0.165
GAPVD1 isoform 6 (UniProt Q14C86) | 0.003 | 0.033 | 0.055 | -0.021 | 0.047 | -0.048 | -0.013 | -0.068 | 0.041 | -0.025
HMGN2 (UniProt P05204) | 0.01 | -0.043 | -0.048 | 0.041 | -0.028 | 0.073 | 0.046 | 0.09 | -0.051 | -0.264
IFRD2 isoform 2 (UniProt Q12894) | -0.073 | 0.008 | 0.24 | 0 | -0.278 | -0.219 | 0.128 | 0.508 (active) | 0.037 | 0.336
GCSH (UniProt P23434) | -0.086 | -0.029 | 0.014 | -0.024 | 0.154 | 0.03 | 0.003 | 0.001 | -0.028 | -0.078
FAM91A1 (UniProt Q658Y4) | -0.081 | -0.059 | 0.029 | -0.044 | -0.076 | -0.003 | -0.013 | 0.035 | 0.045 | -0.047
H1FX (UniProt Q92522) | -0.116 | 0.112 | 0.049 | 0.161 | -0.147 | 0.033 | -0.044 | -0.24 | 0.133 | -0.134
GLRX3 (UniProt O76003) | 0.005 | -0.056 | 0.056 | -0.001 | -0.063 | 0.012 | -0.009 | -0.018 | 0.062 | -0.003
FUBP3 (UniProt Q96I24) | 0.129 | 0.055 | -0.072 | 0.049 | 0.034 | 0.165 | -0.049 | 0.009 | 0.006 | -0.062
GDPD1 (UniProt Q8N9F7) | 0.353 (active) | 0.056 | 0.13 | 0.156 | -0.068 | 0.208 | 0.067 | 0.021 | 0.04 | 0.085
HK2 (UniProt P52789) | 0.035 | 0.031 | 0.03 | -0.064 | -0.124 | 0.097 | -0.07 | 0.005 | -0.206 | -0.353 (active)
GSTO1 (UniProt P78417) | -0.015 | -0.031 | -0.017 | -0.037 | -0.063 | -0.048 | -0.001 | 0.021 | 0.02 | -0.033
GNPAT (UniProt O15228) | 0.008 | -0.054 | 0.064 | -0.05 | -0.038 | -0.022 | 0.03 | 0 | 0.061 | 0.148
GSTM4 (UniProt Q03013) | 0.027 | 0.103 | 0.084 | 0.031 | 0.061 | 0.084 | -0.056 | 0.068 | 0.031 | 0.022
